Compounds with a hit are over-represented: about 6.7% of the library has one in this group of screens.
C_diff_growth: C. difficile growth inhibition; Clostridium difficile clinical isolate growth, OD600, 24 h; hits give low values; growth activity, negative = inhibition, % at 16 µg/mL (by protocol); actives 0.25% (n = 86,000); AID 1259249;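 active = mean growth activity at or below -80% and every replicate also at or below -80%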;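 note: 0% = DMSO wells and -100% = levofloxacin 16 µg/mL wells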
T_cruzi_growth: inhibitors of T. cruzi proliferation. AID 624255. actives 5.9% (n = 77,000). T. cruzi beta-gal in NIH3T3, GalScreen luminescence, 90 h. inhibition, % at 8.34 µM;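 active = mean inhibition above about 93%, with at least 55% of replicates each passing it, limit read from the data, passing the limit was not always enough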
Pf_Dd2_inh: blocks growth of Plasmodium falciparum Dd2 parasites; P. falciparum Dd2 growth, SYBR Green, 72 h; hits give low values; activity change, % at 10 µM; actives 2.3% (n = 94,000); in the data active = activity change below about -80%
Numbers without * were called inactive; / = not tested or not shown.

SMILES C_diff_growth T_cruzi_growth Pf_Dd2_inh
C[C@@H]1CCCCO[C@@H](CN(C)S(=O)(=O)c2ccc(Cl)cc2)[C@H](C)CN([C@H](C)CO)C(=O)c2cc(NC(=O)Nc3ccc(F)cc3)ccc2O1 8 89 -81*
Cc1ccc(S(=O)(=O)N(C)C[C@H]2OCCCC[C@H](C)Oc3ccc(NC(=O)Nc4ccc(F)cc4)cc3C(=O)N([C@@H](C)CO)C[C@H]2C)cc1 / 59 -82*
COc1ccc(S(=O)(=O)N(C)C[C@H]2OCCCC[C@@H](C)Oc3ccc(NC(=O)Nc4cccc5ccccc45)cc3C(=O)N([C@H](C)CO)C[C@H]2C)cc1 4 88 -82*
COc1ccc(NC(=O)N(C)C[C@H]2OCCCC[C@H](C)Oc3ccc(NC(=O)c4ccccc4)cc3C(=O)N([C@H](C)CO)C[C@H]2C)cc1 -2 / -95*
CO[C@@H]1CN(C)C(=O)c2ccc(NC(=O)C3CC3)cc2OC[C@H](C)N(C(=O)c2cnccn2)C[C@@H]1C 2 30 18
O=C(CCN1CCCCC1)N[C@@H]1CC[C@@H](CCNS(=O)(=O)c2ccccc2)O[C@H]1CO / -24 -4
COc1ccc(C#Cc2ccc3c(c2)O[C@@H](CN(C)S(=O)(=O)c2ccccc2F)[C@@H](C)CN([C@@H](C)CO)S3(=O)=O)cc1 2 / -90*
COc1ccc2c3c(n(C)c2c1)[C@@H](CO)N(CC1CC1)CC31CN(C(=O)Nc2ccccc2)C1 -1 / -62
COc1cccc(C#Cc2ccc3c(c2)O[C@@H](CN(C)C(=O)c2ccccn2)[C@H](C)CN([C@H](C)CO)S3(=O)=O)c1 -3 119* -79
COc1ccc(S(=O)(=O)N(C)C[C@@H]2Oc3ccc(NC(=O)Nc4cccc5ccccc45)cc3C(=O)N([C@@H](C)CO)C[C@@H]2C)cc1 -7 / -16
C[C@H]1CN([C@@H](C)CO)S(=O)(=O)c2ccc(Br)cc2O[C@@H]1CN(C)S(=O)(=O)c1ccc(F)cc1 / 90 1
CN1[C@@H]2Cn3c(ccc(-c4cccc(F)c4)c3=O)[C@H]1[C@@H](C(=O)NCc1ccccc1)[C@@H]2CO -4 11 /
C/C=C/c1ccc2c(c1)O[C@@H](CN(C)C(=O)c1ccc3c(c1)OCO3)[C@@H](C)CN([C@@H](C)CO)S2(=O)=O 3 28 -25
COCC(=O)Nc1ccc2c(c1)C(=O)N(C)[C@H]1CC[C@H](CC(=O)NCc3ccc(OC)cc3)O[C@@H]1CO2 3 23 -13
C[C@H](CO)N1C[C@H](C)[C@H](CN(C)S(=O)(=O)c2ccccc2)Oc2ccc(NC(=O)CCCCCC(=O)Nc3ccccc3N)cc2C1=O -8 / -8
Cc1noc(C)c1S(=O)(=O)Nc1ccc2c(c1)CC(=O)N([C@H](C)CO)C[C@@H](C)[C@@H](CN(C)Cc1ccc(Oc3ccccc3)cc1)O2 31 66 2
C[C@@H]1CN([C@@H](C)CO)C(=O)c2cc(NC(=O)Nc3ccccc3)ccc2O[C@H]1CN(C)C(=O)Nc1ccc2c(c1)OCO2 / 21 16
COc1ccccc1NC(=O)N(C)C[C@@H]1OCc2ccccc2-c2c(n(C)c3ccccc23)C(=O)N([C@H](C)CO)C[C@H]1C / 76 -39
O=C(Cc1ccccn1)NCC[C@H]1CC[C@@H](NS(=O)(=O)c2ccccc2)[C@H](CO)O1 -4 43 -9
O=C(Nc1cc(F)ccc1F)N1CCCCN2[C@H](CO)[C@@H](c3ccc(-c4cccnc4)cc3)[C@H]2C1 -10 61 -26
C[C@H]1CN([C@@H](C)CO)C(=O)Cc2cc(NC(=O)C3CC3)ccc2O[C@@H]1CN(C)Cc1ccc(Cl)c(Cl)c1 2 60 -9
CCCN(C)C[C@H]1OCCCC[C@H](C)Oc2ccc(NS(=O)(=O)c3c(C)noc3C)cc2C(=O)N([C@@H](C)CO)C[C@@H]1C -3 72 -89*
C[C@H](CO)N1C[C@H](C)[C@H](CN(C)Cc2ccc(Cl)c(Cl)c2)Oc2c(NC(=O)Nc3ccc(F)cc3)cccc2C1=O / 60 -9
COc1ccc2c3c(n(C)c2c1)[C@@H](CO)N(C(=O)Nc1ccc(F)cc1)CC31CCN(C(=O)c2ccc3c(c2)OCO3)CC1 0 / -71
COc1ccc(CN2CC3(CN(C(=O)Cc4ccccc4)C3)c3c([nH]c4cc(OC)ccc34)[C@H]2CO)cc1 -3 / -89*
SMILES C_diff_growth T_cruzi_growth Pf_Dd2_inh
Cn1cnc(CCNC(=O)C[C@H]2CC[C@H]3[C@@H](COC[C@H](O)CN3C(=O)Nc3ccccc3)O2)c1 -2 2 10
C[C@H](CO)N1C[C@H](C)[C@@H](CN(C)Cc2ccc(C(=O)Nc3ccccc3N)cc2)Oc2ccc(NC(=O)Cc3ccccc3)cc2CC1=O 1 / -83*
O=C(c1ccc(F)cc1)N1CC(=O)N2[C@H](CO)[C@@H](c3ccc(-c4ccccc4)cc3)[C@H]2C1 0 / -34
CC(C)NC(=O)N1[C@H](C#N)[C@H](c2ccccc2-c2ccc(F)cc2)[C@@H]1CO -2 / -90*
C[C@@H]1CN([C@H](C)CO)C(=O)c2cc(NC(=O)Nc3cccc4ccccc34)ccc2O[C@@H](C)CCCCO[C@@H]1CN(C)S(=O)(=O)c1cccs1 / 15 -88*
CC(C)CC#Cc1ccc2c(c1)O[C@@H](CN(C)Cc1cncnc1)[C@@H](C)CN([C@@H](C)CO)S2(=O)=O 1 70 -18
C[C@@H]1CN([C@@H](C)CO)S(=O)(=O)c2ccc(C#C[C@@H](C)O)cc2O[C@H]1CN(C)C(=O)Nc1ccccc1 3 61 -68
Cc1ccc(S(=O)(=O)N(C)C[C@H]2OCCCC[C@H](C)Oc3ccc(NC(=O)Nc4ccc5c(c4)OCO5)cc3C(=O)N([C@@H](C)CO)C[C@@H]2C)cc1 / / -72
O=C(Nc1cccc(F)c1)N1CCCCN2[C@H](C1)[C@@H](c1ccc(C#CC3CC3)cc1)[C@@H]2CO 47 85 5
OC[C@@H]1Nc2ccc(C#Cc3ccc(F)cc3)cc2[C@H]2NCC[C@@H]12 48 / -89*
O=C(Nc1cccc(Cl)c1)N1C[C@H]2[C@@H](c3ccccc31)[C@H](CO)N2C(=O)c1cccnc1 -1 34 11
COc1ccc(S(=O)(=O)N(C)C[C@@H]2Oc3cc(C#CC4CCCC4)ccc3S(=O)(=O)N([C@H](C)CO)C[C@@H]2C)cc1 12 73 -47
C[C@H]1CN([C@@H](C)CO)C(=O)c2cc(NC(=O)CCCN(C)C)ccc2O[C@@H]1CN(C)C(=O)NC1CCCCC1 0 9 -7
Cc1ccccc1CN(C)C[C@H]1OCc2cnnn2CCCC(=O)N([C@H](C)CO)C[C@H]1C / 12 -19
CCCC#Cc1ccc([C@H]2[C@@H](CO)N(C(=O)C3CCOCC3)[C@H]2C#N)cc1 9 78 -15

Screening data from PubChem.
